# From PubChem BioAssay (NCI)
# About 79,000 compounds went through this panel and 15% of them were active in at least one assay; those are over-represented in the sample as a whole. Unmarked numbers belong to inactive results. Calls of active or inactive are those of the source. Cut-off read from the data, not from the text of the source: active = growth inhibition above about 70%; inactive = the rest.
# What was measured:
# [1] = NCI Yeast Anticancer Drug Screen. Data for the wt1 strain (AID 149);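 note: 0% = growth of vehicle-treated wt1 cultures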; conditions: S. cerevisiae wt1 strain (SPY 50644) growth inhibition, active compounds read high
# Procedure, shortened: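 wt1 yeast, compound-treated; % growth inhibition vs vehicle control.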
# [2] = NCI Yeast Anticancer Drug Screen. Data for the rad50EPP+ strain (AID 151);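 note: 0% = growth of vehicle-treated control cultures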; conditions: S. cerevisiae rad50 mutant strain, active compounds read high
# Procedure, shortened: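 Read-out is yeast growth inhibition relative to vehicle; cells used were the rad50EPP+ strain.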
# [3] = NCI Yeast Anticancer Drug Screen. Data for the mgt1 strain (AID 153); conditions: S. cerevisiae mgt1 mutant growth inhibition, active compounds read high
# Procedure, shortened: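 Measured: inhibition of mgt1 yeast growth by compound, normalized to vehicle-treated cultures.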
# [4] = NCI Yeast Anticancer Drug Screen. Data for the rad50 strain (AID 155);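 note: 0% = growth of vehicle-only cultures of the same strain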; conditions: S. cerevisiae rad50 strain growth inhibition, active compounds read high
# Procedure, shortened: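 Genetically altered yeast (DNA repair pathway); compound treatment; growth inhibition vs vehicle ctrl.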
# [5] = NCI Yeast Anticancer Drug Screen. Data for the mec2-1 strain (AID 157); conditions: S. cerevisiae mec2-1 strain, active compounds read high
# Procedure, shortened: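 Using mec2-1 yeast: add compound, measure growth, express inhibition versus vehicle-treated cultures.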
# [6] = NCI Yeast Anticancer Drug Screen. Data for the rad14 strain (AID 159);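 note: 0% = growth of vehicle-treated control cultures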; conditions: S. cerevisiae rad14 strain growth inhibition, active compounds read high
# Procedure, shortened: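 Test compounds were applied to a repair-deficient yeast strain. Its growth was then compared with that of cultures given vehicle alone, and inhibition was expressed relative to those controls.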
# [7] = NCI Yeast Anticancer Drug Screen. Data for the sgs1 mgt1 strain (AID 161);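 note: 0% = growth of cultures given vehicle only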; conditions: S. cerevisiae sgs1 mgt1 strain, active compounds read high
# Procedure, shortened: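 This yeast growth screen uses a strain with defined DNA-repair lesions; compound-treated growth is compared with vehicle-treated growth.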
# [8] = NCI Yeast Anticancer Drug Screen. Data for the CLN2oe strain (AID 163);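 note: 0% = growth of vehicle-only control cultures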; conditions: S. cerevisiae CLN2oe strain, active compounds read high
# Procedure, shortened: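 Whole-cell yeast growth assay. A strain engineered for altered cell-cycle control received compound, and inhibition relative to vehicle-treated cultures was recorded.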
# [9] = NCI Yeast Anticancer Drug Screen. Data for the cln2 rad14 strain (AID 165);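 note: 0% = growth equal to vehicle treated cultures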; conditions: S. cerevisiae cln2 rad14 strain, active compounds read high
# Procedure, shortened: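 Yeast strain cln2 rad14, bearing defects in cell cycle control and DNA repair, serves as the test system; values reflect growth inhibition compared with vehicle.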
# [10] = NCI Yeast Anticancer Drug Screen. Data for the bub3 strain (AID 167); conditions: S. cerevisiae bub3 mutant strain, active compounds read high
# Procedure, shortened: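 Yeast carrying a defined mutation is treated with each compound, and growth is compared with that of vehicle-exposed cells to give inhibition.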
# [11] = NCI Yeast Anticancer Drug Screen. Data for the wt2 strain (AID 169);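 note: 0% = growth of vehicle-treated yeast cultures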; conditions: S. cerevisiae wt2 strain growth inhibition, active compounds read high
# Procedure, shortened: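 Treated yeast vs. vehicle-treated yeast: growth inhibition determined.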
# [12] = NCI Yeast Anticancer Drug Screen. Data for the mlh1 strain (AID 171);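 note: 0% = growth of vehicle-treated control cultures of the same strain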; conditions: S. cerevisiae mlh1 strain growth inhibition, active compounds read high
# Procedure, shortened: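 A yeast strain with a defined genetic lesion serves as the test organism. Cultures receive compound or vehicle, and growth is measured.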
# [13] = NCI Yeast Anticancer Drug Screen. Data for the mlh1 rad18 strain (AID 175); conditions: S. cerevisiae mlh1 rad18 strain growth inhibition, active compounds read high
# Procedure, shortened: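 Steps: expose repair-defective yeast to compound; measure growth; express inhibition against vehicle-treated controls.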
# [14] = NCI Yeast Anticancer Drug Screen. Data for the rad18 strain (AID 177); conditions: S. cerevisiae rad18 mutant growth inhibition, active compounds read high
# Procedure, shortened: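 Measured value is growth inhibition of a yeast strain bearing a DNA repair alteration, referenced to vehicle-treated cells.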
# [15] = NCI Yeast Anticancer Drug Screen. Data for the sgs1 strain (AID 173);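 note: 0% = growth of vehicle-only control cultures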; conditions: S. cerevisiae sgs1 mutant, active compounds read high
# Procedure, shortened: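 A genetically defined yeast mutant is incubated with the test compound, and its growth is compared to that of the same strain given vehicle.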
# [16] = at 5.0 µM (retest, dose inferred, filed as 0.5)
# [17] = at 50.0 µM (retest, dose inferred, filed as 5.0)
smiles,measurement,setting,value
CC(=O)OCc1ccc(O)c(C=O)c1,growth inhibition,[1]; at 1.2 µM,-26%
same,growth inhibition,[1]; at 3.7 µM,-4%
same,growth inhibition,[1]; at 11.0 µM,-23%
same,growth inhibition,[1]; at 33.0 µM,8%
same,growth inhibition,[1]; at 100.0 µM,18%
same,growth inhibition,[2]; at 1.2 µM,-6%
same,growth inhibition,[2]; at 3.7 µM,-2%
same,growth inhibition,[2]; at 11.0 µM,-10%
same,growth inhibition,[2]; at 33.0 µM,14%
same,growth inhibition,[2]; at 100.0 µM,60%
same,growth inhibition,[3]; at 1.2 µM,-24%
same,growth inhibition,[3]; at 3.7 µM,-17%
same,growth inhibition,[3]; at 11.0 µM,-18%
same,growth inhibition,[3]; at 33.0 µM,6%
same,growth inhibition,[3]; at 100.0 µM,25%
same,growth inhibition,[4]; at 1.2 µM,-5%
same,growth inhibition,[4]; at 3.7 µM,-20%
same,growth inhibition,[4]; [16],16%
same,growth inhibition,[4]; at 11.0 µM,10%
same,growth inhibition,[4]; at 33.0 µM,6%
same,growth inhibition,[4]; [17],66%
same,growth inhibition,[4]; at 50.0 µM,77.5% (active)
same,growth inhibition,[4]; at 100.0 µM,59%
same,growth inhibition,[5]; at 1.2 µM,-13%
same,growth inhibition,[5]; at 3.7 µM,-13%
same,growth inhibition,[5]; [16],0%
same,growth inhibition,[5]; at 11.0 µM,-29%
same,growth inhibition,[5]; at 33.0 µM,-11%
same,growth inhibition,[5]; [17],41%
same,growth inhibition,[5]; at 50.0 µM,56.9%
same,growth inhibition,[5]; at 100.0 µM,35%
same,growth inhibition,[6]; at 1.2 µM,-5%
same,growth inhibition,[6]; at 3.7 µM,-2%
same,growth inhibition,[6]; at 11.0 µM,2%
same,growth inhibition,[6]; at 33.0 µM,14%
same,growth inhibition,[6]; at 100.0 µM,81% (active)
same,growth inhibition,[7]; [16],36%
same,growth inhibition,[7]; [17],89% (active)
same,growth inhibition,[7]; at 50.0 µM,62.5%
same,growth inhibition,[8]; at 1.2 µM,-5%
same,growth inhibition,[8]; at 3.7 µM,1%
same,growth inhibition,[8]; at 11.0 µM,11%
same,growth inhibition,[8]; at 33.0 µM,-12%
same,growth inhibition,[8]; at 100.0 µM,-2%
same,growth inhibition,[9]; [16],15%
same,growth inhibition,[9]; [17],30%
same,growth inhibition,[9]; at 50.0 µM,49.7%
same,growth inhibition,[10]; at 1.2 µM,-7%
same,growth inhibition,[10]; at 3.7 µM,-7%
same,growth inhibition,[10]; [16],25%
same,growth inhibition,[10]; at 11.0 µM,-7%
same,growth inhibition,[10]; at 33.0 µM,-8%
same,growth inhibition,[10]; [17],82% (active)
same,growth inhibition,[10]; at 50.0 µM,2.85%
same,growth inhibition,[10]; at 100.0 µM,-11%
same,growth inhibition,[11]; at 1.2 µM,-36%
same,growth inhibition,[11]; at 3.7 µM,-30%
same,growth inhibition,[11]; at 11.0 µM,-28%
same,growth inhibition,[11]; at 33.0 µM,-11%
same,growth inhibition,[11]; at 100.0 µM,32%
same,growth inhibition,[12]; at 1.2 µM,0%
same,growth inhibition,[12]; at 3.7 µM,-7%
same,growth inhibition,[12]; at 11.0 µM,-5%
same,growth inhibition,[12]; at 33.0 µM,24%
same,growth inhibition,[12]; at 100.0 µM,30%
same,growth inhibition,[13]; [16],26%
same,growth inhibition,[13]; [17],61%
same,growth inhibition,[13]; at 50.0 µM,48.7%
same,growth inhibition,[14]; at 1.2 µM,-13%
same,growth inhibition,[14]; at 3.7 µM,9%
same,growth inhibition,[14]; at 11.0 µM,54%
same,growth inhibition,[14]; at 33.0 µM,83% (active)
same,growth inhibition,[14]; at 100.0 µM,89% (active)
CCCCc1cc(O)ccc1O,growth inhibition,[1]; at 1.2 µM,-2%
same,growth inhibition,[1]; at 3.7 µM,-2%
same,growth inhibition,[1]; at 11.0 µM,0%
same,growth inhibition,[1]; at 33.0 µM,3%
same,growth inhibition,[1]; at 100.0 µM,1%
same,growth inhibition,[2]; at 1.2 µM,13%
same,growth inhibition,[2]; at 3.7 µM,34%
same,growth inhibition,[2]; at 11.0 µM,57%
same,growth inhibition,[2]; at 33.0 µM,77% (active)
same,growth inhibition,[2]; at 100.0 µM,88% (active)
same,growth inhibition,[3]; at 1.2 µM,-4%
same,growth inhibition,[3]; at 3.7 µM,-1%
same,growth inhibition,[3]; at 11.0 µM,1%
same,growth inhibition,[3]; at 33.0 µM,0%
same,growth inhibition,[3]; at 100.0 µM,10%
same,growth inhibition,[4]; at 1.2 µM,6%
same,growth inhibition,[4]; at 3.7 µM,12%
same,growth inhibition,[4]; [16],-81%
same,growth inhibition,[4]; at 11.0 µM,32%
same,growth inhibition,[4]; at 33.0 µM,54%
same,growth inhibition,[4]; [17],87% (active)
same,growth inhibition,[4]; at 50.0 µM,20.7%
same,growth inhibition,[4]; at 100.0 µM,62%
same,growth inhibition,[5]; at 1.2 µM,4%
same,growth inhibition,[5]; at 3.7 µM,2%
same,growth inhibition,[5]; [16],-37%
same,growth inhibition,[5]; at 11.0 µM,1%
same,growth inhibition,[5]; at 33.0 µM,17%
same,growth inhibition,[5]; [17],-13%
same,growth inhibition,[5]; at 50.0 µM,11.2%
same,growth inhibition,[5]; at 100.0 µM,28%
same,growth inhibition,[6]; at 1.2 µM,2%
same,growth inhibition,[6]; at 3.7 µM,3%
same,growth inhibition,[6]; at 11.0 µM,18%
same,growth inhibition,[6]; at 33.0 µM,31%
same,growth inhibition,[6]; at 100.0 µM,35%
same,growth inhibition,[7]; [16],-48%
same,growth inhibition,[7]; [17],6%
same,growth inhibition,[7]; at 50.0 µM,43.7%
same,growth inhibition,[8]; at 1.2 µM,-3%
same,growth inhibition,[8]; at 3.7 µM,1%
same,growth inhibition,[8]; at 11.0 µM,3%
same,growth inhibition,[8]; at 33.0 µM,11%
same,growth inhibition,[8]; at 100.0 µM,21%
same,growth inhibition,[9]; [16],-54%
same,growth inhibition,[9]; [17],-31%
same,growth inhibition,[9]; at 50.0 µM,19.5%
same,growth inhibition,[10]; at 1.2 µM,-9%
same,growth inhibition,[10]; at 3.7 µM,-1%
same,growth inhibition,[10]; [16],-63%
same,growth inhibition,[10]; at 11.0 µM,-5%
same,growth inhibition,[10]; at 33.0 µM,5%
same,growth inhibition,[10]; [17],3%
same,growth inhibition,[10]; at 50.0 µM,27.6%
same,growth inhibition,[10]; at 100.0 µM,19%
same,growth inhibition,[11]; at 1.2 µM,0%
same,growth inhibition,[11]; at 3.7 µM,-1%
same,growth inhibition,[11]; at 11.0 µM,1%
same,growth inhibition,[11]; at 33.0 µM,3%
same,growth inhibition,[11]; at 100.0 µM,6%
same,growth inhibition,[12]; at 1.2 µM,6%
same,growth inhibition,[12]; at 3.7 µM,-1%
same,growth inhibition,[12]; at 11.0 µM,4%
same,growth inhibition,[12]; at 33.0 µM,9%
same,growth inhibition,[12]; at 100.0 µM,4%
same,growth inhibition,[15]; at 1.2 µM,0%
same,growth inhibition,[15]; at 3.7 µM,6%
same,growth inhibition,[15]; at 11.0 µM,10%
same,growth inhibition,[15]; at 33.0 µM,24%
same,growth inhibition,[15]; at 100.0 µM,42%
same,growth inhibition,[13]; [16],-86%
same,growth inhibition,[13]; [17],42%
same,growth inhibition,[13]; at 50.0 µM,64.3%
same,growth inhibition,[14]; at 1.2 µM,3%
same,growth inhibition,[14]; at 3.7 µM,7%
same,growth inhibition,[14]; at 11.0 µM,15%
same,growth inhibition,[14]; at 33.0 µM,26%
same,growth inhibition,[14]; at 100.0 µM,31%
